Results reported in PubChem BioAssay.
For part of these data: Measured potencies and affinities stand elsewhere. The source made the active and inactive calls.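 The calls were made as follows, unless noted: active = hit in primary screen, with calcium signal over 5 SD above buffer well mean in both duplicates; inactive = the rest.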

What was measured:
[1] = tested on: TRPC4 beta (transient receptor potential cation channel C4), mouse; experiment: TRPC4 cation channel opening, retest – cell-based, Fluo4 calcium, HEK293 TRPC4beta/mu-opioid, duplicates, 10 µM, confirmation (AID 2426;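 active = fluorescence ratio normalized to control raised more than 50% in primary screen plus both repeat runs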;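 as to activation: percent rise of integrated ratio over buffer wells lacking compound which define 0%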); conditions: Fluo4 calcium fluorescence, at 10 µM; hits give high values
[2] = tested on: transient receptor potential cation channel C4 beta (TRPC4), mouse; experiment: TRPC4 cation channel opening, second retest – cell-based, second round, Fluo4, HEK293 TRPC4beta/mu-opioid, 1 µM, confirmation (AID 2461;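 active = primary screen active and over 50% activation in each of two duplicate runs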;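 as to activation: 0% = wells without test compound as baseline of integrated fluorescence ratio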); conditions: Fluo4 calcium fluorescence, at 1 µM; hits give high values
[3] = tested on: TRPC4 (transient receptor potential cation channel C4 beta), mouse; experiment: potentiation of DAMGO EC20 TRPC4 response – cell-based, second round, Fluo-4, HEK293 TRPC4beta/mu-opioid, 1 µM, confirmation (AID 2554;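 active = primary screen hit whose fluorescence ratio, in both repeats, exceeds the weak agonist control mean by 3 SD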); conditions: DAMGO EC20, Fluo-4 calcium flux, at 1 µM; hits give high values
[4] = tested on: TRPC4 beta (transient receptor potential cation channel C4), mouse; experiment: potentiation of DAMGO EC20 TRPC4 response – cell-based, Fluo-4, HEK293 TRPC4beta/mu-opioid, confirmation (AID 2555;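 active = primary screen hit whose calcium fluorescence ratio, in both repeats, exceeds the weak agonist control mean by 3 SD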); conditions: DAMGO EC20, Fluo-4 calcium flux, at 10 µM; hits give high values
[5] = molecular target: Short transient receptor potential channel 4 (Mus musculus) (UniProt Q9QUQ5); experiment: blockers of DAMGO-evoked TRPC4 calcium flux – cell-based, Fluo4, HEK293 TRPC4beta/mu-opioid, confirmation (AID 2636;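 active = calcium signal cut by more than 3 SD below the full-agonist control yet still positive, in both repeats and the earlier primary screen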); conditions: at 10 µM; hits give high values
[6] = molecular target: Short transient receptor potential channel 4 (Mus musculus) (UniProt Q9QUQ5); experiment: blockers of DAMGO-evoked TRPC4 calcium flux – cell-based, second round, Fluo4, HEK293 TRPC4beta/mu-opioid, 1 µM, confirmation (AID 2637;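 active = calcium signal ratio cut to more than 3 SD under the fully stimulated control mean yet still positive, in both repeats and the primary screen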;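 as to inhibition: percent of integrated ratio relative to wells lacking test compound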); conditions: at 1 µM; hits give high values
[7] = molecular target: Short transient receptor potential channel 4 (Mus musculus) (UniProt Q9QUQ5); experiment: potentiation of DAMGO-evoked TRPC4 calcium signal – cell-based, HEK293 TRPC4/mu-opioid, Fluo-4 calcium, EC20 DAMGO, dose response (AID 434941;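 active = earlier screen potentiator hit that boosts the TRPC4 ion channel at some dose, with a dose response; inactive = no potentiation, no dose response, or not a prior hit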;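 also: calcium entry triggered by an EC20 dose of DAMGO at the co-expressed mu-opioid receptor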)
[8] = molecular target: Short transient receptor potential channel 6 (Mus musculus) (UniProt Q61143); experiment: TRPC6 blockade by TRPC4 inhibitor hits – cell-based, HEK293, membrane potential dye, duplicate, selectivity assay for TRPC4 inhibitor project, confirmation (AID 434948;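 active = active in primary screen and both duplicates, each dropping signal beyond three positive-control SD with fluorescence still positive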); conditions: HEK293 TRPC6, membrane potential dye fluorescence, at 10 µM, stimulated with maximal-effect acetylcholine; hits give high values
[9] = molecular target: Short transient receptor potential channel 6 (Mus musculus) (UniProt Q61143); experiment: TRPC6 opening by TRPC4 activator hits – cell-based, HEK293, membrane potential dye, duplicate, selectivity assay for TRPC4 activator project, confirmation (AID 434950;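 active = membrane potential signal rise above negative control mean plus 3 SD in both duplicates, also active in the earlier TRPC4 screen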;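 as to activation: 0% = buffer only wells and 100% = acetylcholine maximal-effect wells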); conditions: HEK293 TRPC6, membrane potential fluorescence, at 10 µM; activation: hits give high values; outcome: activation
[10] = molecular target: Short transient receptor potential channel 6 (Mus musculus) (UniProt Q61143); experiment: positive modulators of mouse TRPC6 channel – HEK293 cells, membrane potential dye, duplicate, selectivity assay for TRPC4 potentiator project, confirmation (AID 434952;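 active = compound raising the membrane signal above positive-control mean plus 3 SD in both repeats, and a primary screen hit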); conditions: HEK293 TRPC6, membrane potential dye fluorescence, at 10 µM, maximal acetylcholine added after compound; hits give high values
[11] = molecular target: Short transient receptor potential channel 4 (Mus musculus) (UniProt Q9QUQ5); experiment: calcium flux activators in TRPC4/5HT1a cells, counter-screen for TRPC4 activator project, cell-based, second counter screen, HEK293 TRPC4/5HT1a, Fluo-4 (AID 434977;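 active = calcium signal rise above buffer-control mean plus 5 SD in both duplicates, and also a hit in the primary screen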); conditions: Fluo-4 calcium flux, at 10 µM; hits give high values
[12] = serotonin-gated TRPC4 signal block – cell-based, second counter screen, HEK293 TRPC4/5HT1a, Fluo-4, counter-screen for TRPC4 inhibitor project, confirmation (AID 434978;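 active = primary screen active whose calcium signal fell more than 3 SD beyond the full-serotonin control mean in both duplicate plates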;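 also: serotonin given first at submaximal then at maximal dose after compound preincubation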); conditions: Fluo-4 calcium flux, at 10 µM, serotonin added to trigger calcium flux; hits give high values
[13] = tested on: TRPC4 (mouse), co-expressed with 5HT1a in HEK293; experiment: enhancement of serotonin-evoked TRPC4 response – cell-based, second counter screen, HEK293 TRPC4/5HT1a, Fluo-4, counter-screen for TRPC4 potentiator project, confirmation (AID 434979;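 active = signal rise over 3 SD above mean of control wells given weak agonist, in both repeats and first screen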); conditions: Fluo-4 calcium flux, at 10 µM, serotonin added at its EC20 dose; hits give high values
[14] = nonspecific calcium rise without TRPC4 – cell-based, HEK293 mu-opioid receptor line, counter-screen for TRPC4 activator project, confirmation (AID 449723); conditions: HEK293 mu-opioid cells, Fluo-4 calcium fluorescence, at 10 µM; hits give high values;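 also: counter screen cells carry the mu-opioid receptor alone and lack TRPC4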
[15] = nonspecific potentiation of DAMGO calcium response – cell-based, HEK293 mu-opioid receptor line, counter-screen for TRPC4 allosteric potentiator project, confirmation (AID 449724;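 active = calcium signal rise more than 3 SD above the low-dose agonist control mean, in both duplicate plates and the primary screen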); conditions: HEK293 mu-opioid receptor cells, Fluo-4 calcium flux, at 10 µM, compound added before EC20 DAMGO stimulus; hits give high values

Chain of Short transient receptor potential channel 4 (Mus musculus) (Q9QUQ5 whole entry, looked up): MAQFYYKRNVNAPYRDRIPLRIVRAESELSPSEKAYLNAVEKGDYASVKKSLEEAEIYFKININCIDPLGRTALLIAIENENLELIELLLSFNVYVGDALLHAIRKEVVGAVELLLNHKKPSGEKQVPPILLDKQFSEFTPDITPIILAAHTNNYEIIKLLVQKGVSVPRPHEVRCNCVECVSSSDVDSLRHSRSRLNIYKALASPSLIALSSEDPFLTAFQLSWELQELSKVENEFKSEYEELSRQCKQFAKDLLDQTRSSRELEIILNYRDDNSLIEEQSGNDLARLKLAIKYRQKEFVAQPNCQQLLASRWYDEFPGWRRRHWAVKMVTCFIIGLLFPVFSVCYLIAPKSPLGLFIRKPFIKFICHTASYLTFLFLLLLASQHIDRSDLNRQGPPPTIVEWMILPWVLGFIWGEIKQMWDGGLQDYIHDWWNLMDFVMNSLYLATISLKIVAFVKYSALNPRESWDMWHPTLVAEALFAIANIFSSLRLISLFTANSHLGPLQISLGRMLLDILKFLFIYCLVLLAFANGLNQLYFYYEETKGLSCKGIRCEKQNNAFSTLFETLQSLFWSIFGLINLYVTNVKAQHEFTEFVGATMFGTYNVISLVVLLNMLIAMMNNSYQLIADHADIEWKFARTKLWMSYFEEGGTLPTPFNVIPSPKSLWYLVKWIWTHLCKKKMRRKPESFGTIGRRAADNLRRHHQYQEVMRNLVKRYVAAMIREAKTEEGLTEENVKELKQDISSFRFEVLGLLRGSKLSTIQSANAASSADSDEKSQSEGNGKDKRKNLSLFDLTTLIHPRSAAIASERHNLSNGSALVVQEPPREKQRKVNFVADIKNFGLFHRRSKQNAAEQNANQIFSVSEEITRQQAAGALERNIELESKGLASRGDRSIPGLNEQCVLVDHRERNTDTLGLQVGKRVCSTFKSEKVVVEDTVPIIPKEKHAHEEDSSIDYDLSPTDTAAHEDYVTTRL
Chain of Short transient receptor potential channel 6 (Mus musculus) (Q61143 whole entry, looked up): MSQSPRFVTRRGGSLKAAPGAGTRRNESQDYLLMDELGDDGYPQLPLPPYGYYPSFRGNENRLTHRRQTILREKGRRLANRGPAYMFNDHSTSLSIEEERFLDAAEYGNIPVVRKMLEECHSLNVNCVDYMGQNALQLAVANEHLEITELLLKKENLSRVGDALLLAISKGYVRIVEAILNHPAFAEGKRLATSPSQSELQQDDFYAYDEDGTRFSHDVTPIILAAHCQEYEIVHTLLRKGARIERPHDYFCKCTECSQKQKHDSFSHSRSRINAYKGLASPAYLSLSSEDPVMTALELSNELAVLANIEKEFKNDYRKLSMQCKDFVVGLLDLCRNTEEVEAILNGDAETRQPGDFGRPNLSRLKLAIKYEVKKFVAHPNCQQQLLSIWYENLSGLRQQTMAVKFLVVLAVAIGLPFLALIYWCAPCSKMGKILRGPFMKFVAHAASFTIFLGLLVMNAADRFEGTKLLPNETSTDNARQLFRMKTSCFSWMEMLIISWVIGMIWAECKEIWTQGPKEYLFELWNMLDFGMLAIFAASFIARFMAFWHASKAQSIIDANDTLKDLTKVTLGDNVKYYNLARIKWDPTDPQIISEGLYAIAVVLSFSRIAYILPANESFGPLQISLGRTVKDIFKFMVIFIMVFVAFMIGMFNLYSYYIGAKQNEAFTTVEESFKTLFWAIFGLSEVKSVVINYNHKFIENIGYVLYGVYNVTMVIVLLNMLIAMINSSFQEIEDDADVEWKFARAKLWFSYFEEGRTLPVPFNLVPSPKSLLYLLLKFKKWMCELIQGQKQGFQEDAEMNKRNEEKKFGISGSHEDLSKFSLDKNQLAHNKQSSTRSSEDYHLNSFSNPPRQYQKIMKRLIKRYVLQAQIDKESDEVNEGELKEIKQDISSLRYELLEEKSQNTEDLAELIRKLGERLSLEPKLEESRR

CN(C)C(CNC(=O)Cc1cccc(C(F)(F)F)c1)c1ccccc1 (stereo not given)
active: activation [1] 129% | activation [2] 142% | activation [9] 31%
inactive: outcome [3] | outcome [4] | outcome [5] | outcome [6] | outcome [7] | outcome [8] | outcome [10] | outcome [11] | outcome [12] | outcome [13] | outcome [14] | outcome [15]

CCCCC(c1nnnn1CC1CCCO1)N1CCN(Cc2ccccc2)CC1 (stereo not given)
inactive: outcome [1] | outcome [2] | outcome [3] | outcome [4] | outcome [6] | outcome [7] | outcome [8] | outcome [10] | outcome [11] | outcome [12] | outcome [13] | outcome [14] | outcome [15]
active: inhibition [5] 84% | activation [9] 64.5%

Cc1c(C(=O)N(Cc2cccs2)C2CCS(=O)(=O)C2)oc2ccccc12 (stereo not given)
inactive: outcome [1] | outcome [2] | outcome [3] | outcome [4] | outcome [6] | outcome [7] | outcome [8] | outcome [10] | outcome [11] | outcome [12] | outcome [13] | outcome [14] | outcome [15]
active: inhibition [5] 97% | activation [9] 56.5%

Cc1ccccc1C(=O)Nc1c(C(=O)N(CCN(C)C)Cc2ccco2)oc2ccccc12
inactive: outcome [2] | outcome [3] | outcome [4] | outcome [5] | outcome [6] | outcome [7] | outcome [8] | outcome [10] | outcome [11] | outcome [12] | outcome [13] | outcome [14] | outcome [15]
active: activation [1] 84% | activation [9] 33.5%

COc1cccc(CC2(CO)CCCN(Cc3ccccc3-c3ccco3)C2)c1 (stereo not given)
inactive: outcome [1] | outcome [2] | outcome [3] | outcome [4] | outcome [5] | outcome [7] | outcome [8] | outcome [10] | outcome [11] | outcome [12] | outcome [13] | outcome [14] | outcome [15]
active: inhibition [6] 42% | activation [9] 47%

COc1ccc(C(CNC(=O)c2cccc3cccnc23)N(C)C)cc1 (stereo not given)
active: activation [1] 132% | inhibition [6] 80% | activation [9] 33%
inactive: outcome [2] | outcome [3] | outcome [4] | outcome [5] | outcome [7] | outcome [8] | outcome [10] | outcome [11] | outcome [12] | outcome [13] | outcome [14] | outcome [15]

O=c1c2ccccc2[nH]c(=S)n1Cc1cccnc1
inactive: outcome [1] | outcome [2] | outcome [3] | outcome [4] | outcome [6] | outcome [7] | outcome [8] | outcome [9] | outcome [10] | outcome [11] | outcome [12] | outcome [13] | outcome [14] | outcome [15]
active: inhibition [5] 94%
